Only a selection was taken, and hits are over-represented in it overall.
DT40 TDP1 CPT: DT40-hTDP1 cell growth loss with CPT. 420,000 tested, 12% active. Potency, µM (titrated, usually from 46.2 µM), usual class: inhibitors. chicken DT40 Tdp1-/-;hTDP1 cells + 20 nM CPT, ATP luminescence, 48 h; note: nearly all actives have a fitted effect of over 55% in size
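Chicken DT40 Tdp1-/- cells stably complemented with human TDP1 were seeded at 400 cells/well in medium containing 20 nM camptothecin, exposed to pin-transferred compounds, and grown at 37 °C for at least 48 hr. Viability was read as ATP luminescence.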
IL-1B inflam inh: inhibitors of inflammasome signaling (IL-1 beta secretion) | THP-1 LPS/ATP IL-1B secretion, AlphaLISA, 16 h; hits give low values | activity change, % at 57.5 µM | 360,000 tested, 4.7% active | AID 743279; in the data active = activity change below about -50%; inconclusive = mostly about -30% to -49%
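Secreted IL-1B measured by AlphaLISA bead assay after 16 h compound exposure of THP-1 cells; compounds (final up to 57.5 uM) added 1 h before LPS (250 ng/mL) and ATP (1.25 mM) stimulation; lower signal means less secretion.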
HT1080 IDH1KD tx: HT-1080 IDH1 knockdown cell toxicity (counter line); HT-1080 IDH1 knockdown viability, ATP luminescence, 48 h; Potency, µM (doses to about 46.1 µM), most hits filed as cytotoxic; 360,000 tested, 2% active; AID 686971
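Cytotoxicity counter-line: IDH1KD HT-1080, 48 h, CellTiter-Glo. Curves classed by r2, magnitude and activity.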
TDP1 cell noCPT: qHTS for Inhibitors of human tyrosyl-DNA phosphodiesterase 1 (TDP1): qHTS in cells in absence of CPT; 420,000 tested, 15% active; Potency, µM (series often up to 46.2 µM), usual class: inhibitors; DT40 Tdp1-/- hTDP1 cells, no CPT, ATP luminescence, 48 h; note: nearly all actives have a fitted effect of over 55% in size
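Readout: luminescence from CellTiter-Glo after 30 min in the dark at RT. Cells: DT40 Tdp1-/- with stable hTDP1, 400/well. Exposure: compounds alone, ≥48 hr, 37 °C.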
HT1080NT lethal: kills 2HG-producing HT-1080-NT fibrosarcoma cells; AID 686970; Potency, µM (titrated, usually from 46.1 µM), usual class: cytotoxic; HT-1080-NT fibrosarcoma viability, CellTiter-Glo ATP luminescence, 48 h; 360,000 tested, 1.6% active;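 note: NT is the 2HG producing partner of a matched IDH1 knockdown line; nearly all actives have a fitted effect of over 55% in size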
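HT-1080-NT fibrosarcoma cells (2HG-overproducing), 750 cells/well in RPMI with 5% FBS, dosed after 2 h and incubated 48 h at 37C. CellTiter-Glo luminescence normalized to DMSO and no-cell wells; concentration-response curves fitted and classed.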
12-LOX inh: inhibitors of human 12S-lipoxygenase ALOX12; P18054; purified 12hLO, xylenol orange hydroperoxide absorbance; Potency, µM (titrated, usually from 108 µM), most hits filed as inhibitors; 580,000 tested, 1.1% active
Target sequence (P18054 whole entry, looked up): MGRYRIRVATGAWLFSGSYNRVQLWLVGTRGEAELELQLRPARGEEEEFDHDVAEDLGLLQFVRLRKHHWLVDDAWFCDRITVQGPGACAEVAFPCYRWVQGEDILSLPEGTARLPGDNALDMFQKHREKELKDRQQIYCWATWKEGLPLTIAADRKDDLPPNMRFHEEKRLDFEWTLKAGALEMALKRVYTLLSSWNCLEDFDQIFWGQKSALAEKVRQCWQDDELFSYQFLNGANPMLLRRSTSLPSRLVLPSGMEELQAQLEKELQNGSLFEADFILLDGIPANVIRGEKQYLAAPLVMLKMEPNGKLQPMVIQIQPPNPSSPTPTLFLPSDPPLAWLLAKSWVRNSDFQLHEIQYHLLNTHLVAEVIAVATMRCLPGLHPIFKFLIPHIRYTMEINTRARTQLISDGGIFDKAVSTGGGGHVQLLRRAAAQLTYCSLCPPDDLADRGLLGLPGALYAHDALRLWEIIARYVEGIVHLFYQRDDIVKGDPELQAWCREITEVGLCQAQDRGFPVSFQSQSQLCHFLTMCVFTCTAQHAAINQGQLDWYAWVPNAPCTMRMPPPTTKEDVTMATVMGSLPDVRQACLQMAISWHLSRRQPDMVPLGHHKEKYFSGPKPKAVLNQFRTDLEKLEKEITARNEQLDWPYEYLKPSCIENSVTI
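Hydroperoxide product was detected by ferrous iron/xylenol orange as the 573 to 405 nm absorbance ratio. Arachidonic acid at 40 uM (final) was turned over for 30 min at room temperature by 150 nM human 12hLO, pH 7.0 Hepes buffer, after 15 min compound preincubation.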
Hits are given with their value; – = inactive; ? = inconclusive; · = no result shown; ! = a repeat was not active; [ ] = another dose, or the depositor's remark. Unless noted, calls come from the whole dose curve; as a rule, active = well fitted curve in the direction sought with a large enough effect; inconclusive = small, poorly fitted or top-dose-only effect, or another doubt; inactive = no such curve, though single readings can be large; an effect the other way counts as inactive or inconclusive.

SMILES	DT40 TDP1 CPT	IL-1B inflam inh	HT1080 IDH1KD tx	TDP1 cell noCPT	HT1080NT lethal	12-LOX inh
Cc1ccc(S(=O)(=O)NCc2ccc(C(=O)N3CCN(c4ccccc4)CC3)cc2)cc1	?	–	?	?	–	–
COc1ccc2c(c1)c(=O)oc1cc(OCC(=O)N3CCCC(C)C3)ccc12 (stereo not given)	?	–	–[9.24 µM]	13µM	–	–
COc1ccc(S(=O)(=O)NCCc2sc(-c3ccccc3)nc2C)cc1F	·	·	·	·	·	–
CCCCC1(COC(=O)CCC(=O)O)C(=O)N(c2ccccc2)N(c2ccccc2)C1=O	0.0023µM!	–	–	?	–	–
Cc1cccc(NNC(=S)Nc2ccccc2)c1	4.1µM	–	–	2.6µM	–	?
NC(N)=N/N=C/c1ccc(OCc2ccccc2)c(OCc2ccccc2)c1	?	-96.2	18.4µM	18.4µM	23.1µM	?
CC1(C)c2ccccc2N2CCC(=O)NC21/C=C/c1ccco1 (stereo not given)	–	–	–	?	–	–
Cc1ccc2cc(CN(Cc3ccc(F)cc3)Cc3nnnn3C3CCCC3)c(=O)[nH]c2c1	29.1µM	-61.2	?	?	?	–
Clc1ccc(CSc2nnc(NC3=NCCCCC3)s2)cc1	?	–	–	10µM	–	–
NCCCN(Cc1ccc(Cl)cc1)c1ccc(Br)cn1	10µM	·	11.2µM	7.94µM	?	·
O=c1[nH]c(C2CCN(Cc3cccc4ccccc34)CC2)nn1Cc1ccccc1	·	·	·	·	·	–
Cc1ccc(NC(=O)NN2CCN(C)CC2)cc1C	–	–	–	–	–	–
COc1ccc(C(C(=O)Nc2ccc(C(C)C)cc2)N(Cc2ccco2)C(=O)CC2NC(=O)NC2=O)cc1 (stereo not given)	?	-70	–	?	–	?
Nc1c(Br)cc(/C=C/c2ccnc3ccccc23)cc1Br	?	·	·	10µM	·	·
Cc1ccc(C23CC4CC(CC(C(=O)N(C)C)(C4)C2)C3)cc1	?	–	–	21µM	–	–
CCCc1sc(NC(=O)CC[C@H]2NC(=O)c3ccccc3NC2=O)nc1C(=O)OC	·	·	·	·	·	–
CC(=O)N1CCc2c(sc(NC(=O)CSc3ccccc3)c2-c2nc3ccccc3s2)C1	13µM	·	·	10µM	·	?
CC(=O)N1CCC(NC2(Cc3cc(CN(C)Cc4ccccc4)on3)COC2)CC1	·	·	·	·	·	–
CCOCc1cc(CN2CCN(c3cccc(Cl)c3)CC2)c(O)c2ncccc12	8.2µM	·	·	7.3µM	·	–
COc1ccc(NC(=S)N2CCC(C(=O)c3ccc(OC)cc3)CC2)cc1	?	–	–	16µM	–	–
Cc1cc(Cl)ccc1N(CC(=O)N=Nc1c(O)[nH]c2ccccc12)S(C)(=O)=O	–	–	–	–	–	–
Cc1nn(Cc2ccc(F)cc2)c(C)c1NC(=O)c1cc(-c2cccs2)on1	·	·	·	·	·	–
COCCn1c(=O)c(CCc2ccccc2)nc2cnc(N(C)C)nc21	–	·	·	–	·	?
CCNc1nc(NCC)n2c(SC(C)C(=O)c3ccc(C)cc3)nnc2n1 (stereo not given)	?	–	–	13µM	–	–
COc1ccc(C(C(=O)NC2CCCCC2)N(C(=O)c2ccco2)c2ccccc2OC)cc1 (stereo not given)	?	–	?	16.4µM	–	–
SMILES	DT40 TDP1 CPT	IL-1B inflam inh	HT1080 IDH1KD tx	TDP1 cell noCPT	HT1080NT lethal	12-LOX inh
CN(C)CCCN(C(=O)c1ccc(S(=O)(=O)N(C)C2CCCCC2)cc1)c1nc2ccc(F)cc2s1	16µM	-98	?	?	?	?
Cc1nn(-c2nc3c(c(=O)n(C)c(=O)n3C)n2C/C=C/c2ccccc2)c(C)c1C	·	·	·	·	·	–
CCOc1ccc(NC(=O)Cn2c(N3CCc4ccccc4C3)nc(C)cc2=O)cc1	·	·	·	·	·	–
COc1ccc(C)cc1NC(=O)CSc1nc2ccccc2nc1N1CCCCC1	?	–	–	?	–	–
CCOC(=O)c1c(NC(=O)C(C)Sc2cccc[n+]2[O-])sc2c1CCN(Cc1ccccc1)C2 (stereo not given)	?	–	–	16µM	–	–
Cc1ccc(-c2nc3scc(CCNS(=O)(=O)c4ccc(Oc5ccccc5)cc4)n3n2)cc1	?	·	·	?	·	–
O=C(Nc1cc(=O)[nH]c(=O)[nH]1)c1cc(Cl)ccc1Cl	3.3µM	–	3.3µM	4.1µM	?	–
CC1CCC(N(C)C(=O)CSc2nnc(N)s2)CC1 (stereo not given)	·	·	·	·	·	–
CC(=O)OC/C=C(C)/C=C/C=C(C)/C=C/C1=C(C)CCCC1(C)C	?	·	·	23.1µM!	·	?
O=c1cc(N2CCOCC2)oc2c(NC3CCOCC3)nccc12	·	·	·	·	·	–
COc1ccc2oc(C(=O)Nc3nc4ccc(S(C)(=O)=O)cc4s3)c(C)c2c1	?	-52	–	16µM	–	–
O=C(c1ccc(NC(=S)NCc2ccc(Cl)cc2)cc1)N1CCCCC1	?	–	–	23µM	–	–
CCOC(=O)c1c(NC(=O)CSc2nc3ccc(OC)cc3[nH]2)sc2c1CC(C)(C)NC2(C)C	?	-93.8	–	?	–	?
COc1ccc(N2CCN(C(=O)c3ccc(CS(=O)(=O)c4ccc(OC)cc4)o3)CC2)cc1	–	–	–	–	?	–
O=C(COC(=O)c1ccc2ccccc2n1)Nc1ccccc1OC(F)F	·	·	·	·	·	–
COc1ccc(N(C=O)C(C(=O)Nc2c(C)cccc2C)c2ccccc2)cc1 (stereo not given)	?	–	–	?	–	–
Cn1cnc2c1c(=O)n(CC(=O)Nc1ccc(S(=O)(=O)N3CCCCCC3)cc1)c(=O)n2C	·	·	·	·	·	–
CC(=O)Nc1ccc(S(=O)(=O)Oc2ccc(/C=N/NC(=O)c3ccc(Cl)cc3)cc2)cc1	20.6µM	–	–	16.4µM	?	–
CCC(c1cccnc1)N(C)C(=O)C1CCN(C(=O)C2CCCC2)CC1 (stereo not given)	·	·	·	·	·	–
